The values below come from PubChem BioAssay AID743280 (The Scripps Research Institute Molecular Screening Center, 2014).

Molecules are shown by their SMILES. Out of some 2,000 compounds screened, about 680 (34%) were called active. The list is a sample of the results. Values without a mark were called inactive.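 How the source made its calls: active means mean inhibition across triplicates above the hit cutoff set in the earlier primary screen (cut at about 19% in these data); inactive means the rest.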

This assay deals with Group 3 secretory phospholipase A2 (Homo sapiens) (UniProt Q9NZ20). The assay can be described thus: HGIII-sPLA2 enzyme inhibition – biochemical, QFRET, triplicate, confirmation (AID 743280).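 Further: 0% = enzyme with DMSO and 100% = DMSO wells lacking enzyme.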 Particulars: recombinant hGIII-sPLA2, BODIPY PC-A2 QFRET fluorescence; at 12.2 µM; stronger effect = higher value.
Sequence of Group 3 secretory phospholipase A2 (Homo sapiens) (Q9NZ20 whole entry, looked up): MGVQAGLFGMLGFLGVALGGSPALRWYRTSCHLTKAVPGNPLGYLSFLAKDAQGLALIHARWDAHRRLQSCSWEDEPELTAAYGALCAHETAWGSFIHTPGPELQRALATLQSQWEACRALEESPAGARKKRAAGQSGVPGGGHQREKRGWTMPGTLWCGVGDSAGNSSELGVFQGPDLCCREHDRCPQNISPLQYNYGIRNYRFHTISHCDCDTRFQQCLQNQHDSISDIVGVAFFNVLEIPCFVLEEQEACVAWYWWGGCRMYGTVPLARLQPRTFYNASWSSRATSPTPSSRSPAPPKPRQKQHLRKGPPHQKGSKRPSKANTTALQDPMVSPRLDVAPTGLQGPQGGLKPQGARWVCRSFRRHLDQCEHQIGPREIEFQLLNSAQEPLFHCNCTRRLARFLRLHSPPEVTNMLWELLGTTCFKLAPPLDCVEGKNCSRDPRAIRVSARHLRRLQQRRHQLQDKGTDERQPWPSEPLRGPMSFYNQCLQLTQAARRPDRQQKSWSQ
Broadly, the inhibition is the relative decrease from the control value, in per cent. On to `N=C(N)SCc1cccc2ccccc12`, for which the inhibition was 23.3% (active). The result for `CC(C)=CCCC1(C)C=Cc2c(ccc3c2[nH]c2cc(O)c(C)cc23)O1` (stereo not given) reads -8.08%; that for `CSc1ccc(NC(=O)/C=C/C(=O)O)cc1`, -0.31%; that for `O=C(NNc1ccccn1)c1ccc(Cl)nc1`, 25.9% (active). The result for `CC(C)(c1ccccc1)c1ccc(OCCN)cc1` reads 0.24%; that for `Cc1cccc(NC(=S)NCCN(C2CCCCC2)C2CCCC2)c1`, 15.1%. The result for `O=C(NN1C(=O)C2C3C=CC(C3)C2C1=O)c1ccco1` (stereo not given) reads 1.65%. For `Cc1nnc(Sc2nc3c(c(=O)[nH]c(=O)n3C)n2Cc2ccccc2)s1`, the inhibition was -3.34%. Regarding `CCOc1ccc(Br)cc1CSC(=N)N`, the inhibition is 26% (active). Regarding `Cc1ccc(C2CC(c3cccc(C)c3)n3nc(N)nc3N2)cc1` (stereo not given), the inhibition was 6.67%. The result for `CC[C@]1(O)C[C@@H]2CN(CCc3c([nH]c4ccccc34)[C@@](C(=O)OC)(c3cc4c(cc3OC)N(C)[C@H]3[C@@](O)(C(=O)OC)[C@H](OC(C)=O)[C@]5(CC)C=CCN6CC[C@]43[C@@H]65)C2)C1` reads 10.2%; that for `C=CCn1c(C23CC4CC(CC(C4)C2)C3)n[nH]c1=S`, 27.1% (active); that for `Cc1c(Cl)cccc1NC(=S)NCc1ccc2c(c1)OCO2`, 13.1%. The result for `O=C(CCl)NNc1cccc(Cl)n1` reads 74.6% (active); that for `COc1ccc2c(c1)c(=Cc1ccc(N(C)C)cc1)c1cc(-c3ccccc3)[n+](C)n12`, 45.1% (active); that for `Cc1c(C(=O)N/N=C/c2ccccc2)[nH]c2c([N+](=O)[O-])cccc12`, -5.71%.

In the case of `CCCCOc1ccc(CSC(=N)N)cc1[N+](=O)[O-]`, the inhibition was 25.2% (active). As for `CC(C)CC(=O)NC(=S)NNC(=O)c1cccc([N+](=O)[O-])c1`, the inhibition is 31.6% (active). On to `Cc1cc(-c2n[nH]c(=S)n2-c2ccc(C)c(C)c2)no1`, for which the inhibition is 24.4% (active).

In the case of `NC[C@H](Cc1ccccc1)NCCc1cc(C(F)(F)F)cc(C(F)(F)F)c1`, the inhibition was 23.4% (active). Next, `CCNC(=S)Nc1ccc(OC(F)(F)F)cc1`: 10.7%; `CCOc1ccc2[nH]c(=S)sc2c1`: 27.4% (active); `O=C(NC(=S)Nc1ncccn1)c1ccccc1Br`: 10.1%. As for `CCc1cccc(CC)c1NC(=S)NCc1ccc2[nH]c(C)cc2c1`, the inhibition was -6.2%. Regarding `CC(C)c1cc(C(=O)N/N=C/c2ccoc2)c(O)c(C(C)C)c1`, the inhibition was 9.71%. Consider `O=C(NNC(=S)Nc1ccc(Br)cc1Cl)c1ccco1`, for which the inhibition was 32.4% (active). Next, `O=C(Nc1cccc(F)c1)c1cc(-c2ccco2)nc2ccccc12`: 9.4%; `C/C(=N\NC(=S)Nc1ccc(C)cc1)c1cc2ccccc2o1`: 40.2% (active). Next, `NC(c1csc(NC(=O)Nc2ccccc2Oc2ccccc2)n1)c1ccccc1Cl` (stereo not given): 8.22%; `Cc1cccc(N2CCN(c3ccc(NC(=O)/C=C\C(=O)O)cc3)CC2)c1`: 7.11%.

As to `CC(C)c1ccc(Nc2nnc(SCC(=O)c3nnc(-c4ccccc4)o3)s2)cc1`, the inhibition is 6.4%. Next, `C/C(=N\NC(=O)CSc1nc2ccccc2c(=O)n1-c1ccccc1C)c1cccs1`: -11%; `COc1ccccc1OCC(=O)OCn1c(SC)nnc(C)c1=O`: -3.63%. On to `CCOC(=O)C1(Cc2cccc(OC)c2)CCCN(C(=O)CCSC)C1` (stereo not given), for which the inhibition was 2.05%. The result for `O=C(OC12CC3CC(CC(C3)C1)C2)c1ccc(NCc2cc(O)ccc2O)cc1` reads 42.8% (active); that for `COc1ccccc1OCCn1c(SCC(N)=O)nc2ccccc21`, 13.8%. Consider `Cc1cccc(C)c1NC(=O)CN1C(=O)C(C)Oc2ccccc21` (stereo not given), for which the inhibition is 3.96%. With `Cc1ccc(-c2csc(NNC(=O)c3ccccc3)n2)cc1`, the inhibition was 56.7% (active). Consider `CC(C)(C)c1cc2cccnc2n1Cc1cccc(F)c1`, for which the inhibition was 13.1%. For the compound `CCOc1ccc(/C=N/NC(N)=S)cc1`, the inhibition was 12.7%.

As to `COc1cc(NS(=O)(=O)c2ccc3ccccc3c2)c2ncccc2c1`, the inhibition is 11%. The result for `O=C(N/N=C/c1cc(Cl)cc([N+](=O)[O-])c1O)C(O)(c1ccccc1)c1ccccc1` reads 35.7% (active). On to `CN(C)c1ccc(NC(=O)NC2CCCCN(Cc3ccc(Cl)cc3)C2=O)cc1` (stereo not given), for which the inhibition is 6.59%. With `Cc1ccc(C2Nc3ccccc3C(=O)N2CCN2CCNC2=O)cc1` (stereo not given), the inhibition was -3.41%. Consider `COCCn1c(SCC(=O)Nc2cc(OC)ccc2OC)nc2c(c1=O)SC(C)C2` (stereo not given), for which the inhibition was -3.55%. As to `Cc1c(NC(=S)NCc2ccc(F)cc2)cccc1[N+](=O)[O-]`, the inhibition was 3.91%. As to `COc1ccc(C(=O)NC(=S)NNC(=O)c2c(-c3ccccc3)noc2C)cc1`, the inhibition was 35.4% (active). Next, `C/C(=N/NC(=O)c1cc(Cl)ccc1O)C12CC3CC(CC(C3)C1)C2`: 15.1%. Consider `c1ccc(C2=Nc3cccc4cccc(c34)N2)cc1`, for which the inhibition was 50.5% (active). Next, `S=C(NNC(=S)NC1CC2CCC1C2)NC1CC2C=CC1C2` (stereo not given): 22.1% (active); `NC(Cc1ccccc1)c1csc(Nc2cc(Oc3ccccc3)ncn2)n1` (stereo not given): 9.47%; `O=C(CSc1nc2ccccc2n1Cc1ccccc1)NNC(=S)Nc1ccccc1`: 15.2%. As to `O=C1C(=O)N(Cc2ccc(-c3ccsc3)cc2)c2ccc(OC(F)(F)F)cc21`, the inhibition was 32.9% (active). Regarding `CCN(CC(=O)NC1CCS(=O)(=O)C1)S(=O)(=O)c1ccccc1` (stereo not given), the inhibition is -6.89%. As for `CC(=O)c1nnn(-c2ccc(Cl)cc2C#N)c1C`, the inhibition was 1.06%. For the compound `COc1cc(OC)cc(C2=Cc3ccccc3C(CC(=O)c3ccco3)N2c2ccc(-c3cnc(OC)nc3)cc2)c1` (stereo not given), the inhibition is 1.48%. The result for `Cc1ccc2sc(NNC(=O)c3ccc4c(c3)OCCO4)nc2c1C` reads 38.7% (active); that for `O=C(NNC(=S)NC1CC2CCC1C2)c1ccc(Cl)cc1` (stereo not given), 22.9% (active). The result for `COc1ccc(NC(=O)C2C3C=CC(C3)C2C(=O)NCc2ccccn2)c(OC)c1` (stereo not given) reads 1.31%; that for `CSC1=NN(c2ccccc2)CN(c2ccccc2)N1C`, 25.6% (active); that for `CCCCCCCCCCOC(=O)C[N+](C)(C)CC1CCCCC1O` (stereo not given), 4.96%.

For the compound `Cc1sc2nc(SCC(=O)c3ccc(O)c(O)c3)n(Cc3ccco3)c(=O)c2c1C`, the inhibition was -10.3%. Regarding `Cc1ccc(NC(=S)NNC(=O)CSc2nnc(SCc3ccccc3Cl)s2)cc1`, the inhibition is 3%. The result for `CC(=O)NC(c1cccs1)c1cc(Br)c2cccnc2c1O` (stereo not given) reads 19.7% (active).

For `C#CCCCc1nc2ccccc2c(=O)n1N`, the inhibition is 1.47%. Next, `C/C(=N\Nc1ccc(Cl)nn1)c1ccccc1O`: 7.83%. The result for `CCOC12CC(C)(C)CC(C)(CC3=C1C(=O)CC(C)(C)C3)C2` (stereo not given) reads 0.63%; that for `Cn1cc(Cl)c(C(=O)NNC(=S)Nc2cccc(Cl)c2)n1`, 42.3% (active). Consider `CCN(Cc1ccccc1)C(=O)CN1C(=S)NC(C)(C)CC1C` (stereo not given), for which the inhibition was 8.88%. The result for `Nc1ccc2c(c1)C(O)c1ccc(Cl)cc1-2` (stereo not given) reads 26.1% (active). Next, `CCCCn1c(=S)[nH]c2ccccc2c1=O`: 12.9%; `COc1ccc(C(N)c2csc(NC(=O)Nc3cccc(C(F)(F)F)c3)n2)cc1` (stereo not given): 23% (active). Next, `COc1cccc(NC(C)=[N+](C)CCNS(=O)(=O)c2ccc(Cl)cc2)c1`: -1.54%.

Turning to `Cn1c2c(c(=O)n(C)c1=O)C1c3ccccc3OCC1C(C)(C)O2` (stereo not given), the inhibition is -1.2%. For `COc1ccc(C(=O)NNC(=S)NC(=O)c2ccccc2)cc1`, the inhibition was 22.1% (active). With `O=C(COc1ccc(S(=O)(=O)NCc2ccccc2)cc1)N1CCOCC1`, the inhibition was -1.27%. Consider `COc1ccc(Cl)cc1C(=O)NNC(=S)NC1CCCC1`, for which the inhibition is 38.5% (active). Take `COc1ccnc(NC(=S)N2CCN(c3ncc(C(F)(F)F)cc3Cl)CC2)c1`: the inhibition is 19%. In the case of `S=c1[nH]nc(-c2ccco2)n1/N=C/c1ccccc1`, the inhibition is 13.8%.

As to `Cc1cc(NCCc2c[nH]c3ccccc23)ccc1Oc1cccnc1`, the inhibition was 10.5%. With `Cc1cc(-n2nc(C)cc2C)n2ncc(-c3ccccc3)c2n1`, the inhibition was 14.7%. Next, `COCCCNC(=O)CNC(=S)N(Cc1cc(OC)c(OC)c(OC)c1)C1CCCC1`: 7.62%.

Regarding `CN(CC(=O)Nc1ccc(N2CCOCC2)cc1)CC(=O)Nc1ccccc1[N+](=O)[O-]`, the inhibition is -2.32%. The result for `CCc1cc(-c2n[nH]c(=S)n2CC(C)C)cs1` reads 24.9% (active); that for `CCOC(=O)NC(=O)/C(C#N)=C\c1ccccc1`, -5.62%; that for `O=C(NNC(=S)NC1CCCCC1)c1ccccc1Cl`, 31.4% (active). Consider `N#CC1(Nc2ccc(-c3ccc(Cl)cc3)cc2)CCCC1`, for which the inhibition is 24.4% (active). Next, `CN(C)S(=O)(=O)c1cccc(NC(=S)N/N=C/C(=O)c2ccccc2)c1`: 33.4% (active). Next, `CC1=CC(C)(C)NC(=S)N1c1ccccc1`: 14.3%; `NS(=O)(=O)c1ccc(CCNC(=O)NC2CCCCC2)cc1`: -1.05%. `Cc1ccccc1NC(=O)C1CCN(c2ncccn2)CC1`: the inhibition is -1.34%. Regarding `Brc1ccccc1C1Nc2cccc3cccc(c23)N1`, the inhibition was 58.1% (active). Next, `COc1cc(/C=N/n2c(C)n[nH]c2=S)ccc1OCc1ccccc1`: 6.69%. Regarding `CC(Oc1ccc2ccccc2c1)C(=O)NNC(=S)NC(=O)c1ccco1` (stereo not given), the inhibition was 22.6% (active).

Take `CCCCn1c(N)c(N(CCOC)C(=O)COc2c(C)cccc2C)c(=O)[nH]c1=O`: the inhibition is 10.8%. On to `CC(NC(=O)COC(=O)Cn1cc(C(F)(F)F)ccc1=O)c1ccccc1` (stereo not given), for which the inhibition is 0.6%. Next, `Oc1ccc2ccccc2c1N=Nc1nccs1`: 47.5% (active); `CC(=O)/C(=N\Nc1ccc(Cl)cc1Cl)Sc1cccc2cccnc12`: -6.23%; `Nc1ccc(Nc2ccccc2)cc1`: 17.8%. In the case of `CC(=O)Oc1ccc2c(c1)C(=O)c1ccccc1C2=O`, the inhibition is 1.09%. The result for `O=C(NNC(=S)Nc1ccc(F)cc1)[C@H]1C[C@@H]1c1ccccc1` reads 35.9% (active); that for `CC(C(=O)Nc1ccccc1-c1ccccc1)N1CCOCC1` (stereo not given), 3.12%; that for `O=C(/C=C/c1c(Cl)cccc1Cl)NCc1ccccc1`, 3.51%.

For `Nc1[nH]c(C(=O)c2ccccc2)c(-c2ccc(Br)cc2)c1C(=O)NC1CC1`, the inhibition was 12.2%. Turning to `Cc1cccc(-n2cnc(C(=O)NNC(=S)Nc3ccccc3)c2)n1`, the inhibition is 46.5% (active). The result for `COc1ccc(C(=O)Nc2sc(C)c(C)c2CN2CCOCC2)cc1` reads 8%; that for `Cc1ccc(S(=O)(=O)N2CCOCC2)cc1C(=O)NC(=S)N(Cc1ccccc1)C(C)C`, 21.7% (active); that for `C=CCNc1scc(-c2ccccc2)[n+]1CC=C`, 10.9%. For `Cc1[nH]c(N)nc(=S)c1CCCNc1ccccc1`, the inhibition is 18.5%. The result for `COC(=O)C(C)n1cnc2c(nnn2-c2ccc(F)cc2)c1=O` (stereo not given) reads 1.8%.
